Bioassay records deposited in PubChem BioAssay by several laboratories.
Rows were chosen to be rich in hits. Some 1.5% of all compounds tested hit in one or more screens of this group.
EBV gp42 inh – Epstein-Barr virus gp42 inhibitors, primary screen, biochemical, uHTS, fluorescence polarization. Glycoprotein 42 (Epstein-Barr virus (strain AG876)), Q1HVG2. Fluorescence polarization binding assay, mP read-out. inhibition, % (tested at 21.74 µM). 0.42% of 220,000 active. AID 1085, 2008; in the data active means inhibition above about 50%
Target sequence (Q1HVG2 whole entry, looked up): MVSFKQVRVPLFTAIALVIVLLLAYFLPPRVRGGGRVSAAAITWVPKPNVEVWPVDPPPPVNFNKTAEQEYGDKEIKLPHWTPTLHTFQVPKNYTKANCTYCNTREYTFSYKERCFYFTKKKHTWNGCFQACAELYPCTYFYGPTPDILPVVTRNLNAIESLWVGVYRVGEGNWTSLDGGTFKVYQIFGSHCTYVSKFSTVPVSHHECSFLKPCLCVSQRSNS
MEX-5 binding – MEX-5 zinc finger RNA-binding disruptors – biochemical, C. elegans, fluorescence polarization, MLPCN library, primary screen; Zinc finger protein mex-5 (Caenorhabditis elegans), Q9XUB2; 0.38% of 300,000 active; MEX-5/FITC-TCR2 RNA binding; stronger effect = lower value; AID 1832, 2009; activity score (negative = inhibition of binding), % at 10 µM;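 active means inhibition past about -25% in most replicates, and total fluorescence under double the plate's negative control median, limit read from the data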;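 further: 0% = DMSO and -100% = 5 µM competing unlabeled TCR2 RNA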
Target sequence (Q9XUB2 whole entry, looked up): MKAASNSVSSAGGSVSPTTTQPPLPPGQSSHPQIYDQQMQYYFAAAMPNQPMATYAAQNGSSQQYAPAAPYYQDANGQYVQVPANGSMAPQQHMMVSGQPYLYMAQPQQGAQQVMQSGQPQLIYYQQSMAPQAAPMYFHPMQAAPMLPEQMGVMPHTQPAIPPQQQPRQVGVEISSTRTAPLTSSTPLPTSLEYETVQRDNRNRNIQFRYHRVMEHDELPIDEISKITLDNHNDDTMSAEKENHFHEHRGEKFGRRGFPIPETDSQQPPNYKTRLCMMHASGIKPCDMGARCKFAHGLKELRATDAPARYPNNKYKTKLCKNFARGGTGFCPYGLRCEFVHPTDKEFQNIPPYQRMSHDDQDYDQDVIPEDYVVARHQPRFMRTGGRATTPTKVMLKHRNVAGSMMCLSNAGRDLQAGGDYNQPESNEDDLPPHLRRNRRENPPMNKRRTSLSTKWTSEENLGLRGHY
MCL1 BIM primary – inhibitors of MCL1 binding to BIM-BH3, primary screen, biochemical, fluorescence polarization; Induced myeloid leukemia cell differentiation protein Mcl-1 (Homo sapiens), Q07820; GST-MCL1 / FITC-Bim-BH3 fluorescence polarization; inhibition, % at 10.9 µM; 0.68% of 320,000 active;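 active means inhibition above the mean inhibition of all tested compounds plus 3 SD, set per campaign, cut at about 40% in these data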;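 further: 0% = DMSO wells and 100% = unlabeled Bim-BH3 peptide control; higher means more loss of mP so more displacement of Bim peptide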
Bcl-xL primary – inhibitors of human Bcl-xL, primary screen, biochemical, fluorescence polarization, HTS | GST-Bcl-xL / FITC-Bim BH3 peptide fluorescence polarization | Bcl-2-like protein 1 (Homo sapiens), Q07817 | inhibition, % at 10.9 µM | 0.7% of 320,000 active;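 active means inhibition above the mean of all tested compounds plus 3 SD, cutoff set per campaign, cut at about 30% in these data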;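 further: 0% = DMSO wells and 100% = unlabeled Bim-BH3 peptide competitor; inhibitors lower millipolarization by displacing the labeled peptide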
GLD-1 RNA inh – GLD-1/TGE RNA complex disruptors, primary screen, biochemical, fluorescence polarization | purified GLD-1 + fluorescein TGE RNA | inhibition, % at 5.96 µM | 0.44% of 320,000 active | AID 2280, 2010;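 active means percent inhibition above a per-plate cutoff, the plate mean of test compounds plus 3 SD, cut at about 30% in these data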;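 further: 0% = DMSO wells with GLD-1 and probe and 100% = wells lacking GLD-1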
E coli Lon inh – inhibitors of E. coli Lon protease, primary screen, biochemical, fluorescence polarization | 0.42% of 360,000 active | P0A9M0 | inhibition, % at 7.94 µM | purified E. coli Lon protease; in the data active means inhibition above about 13%, passing the limit was not always enough;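 further: 0% = enzyme with probe and DMSO and 100% = no enzyme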
* hit, by the source's call.

OCCOc1ccc(C2=NCCO2)cc1 was read as EBV gp42 inh 2.8, MEX-5 binding -49.8*, MCL1 BIM primary 6.6, Bcl-xL primary -2.2, GLD-1 RNA inh 0.6 and E coli Lon inh -2.1.
`CCCN1C(=O)/C(=c2\sc3nc(=O)c(Cc4ccc(C)cc4)nn3c2=O)c2ccccc21` gave EBV gp42 inh -8.4, MEX-5 binding 0.9, MCL1 BIM primary 17.4, Bcl-xL primary 9.9, GLD-1 RNA inh -2.2 and E coli Lon inh -8.8.
`CCC(=O)NCCn1ccc2ccccc21` gave EBV gp42 inh -1.4, MEX-5 binding -2.6, MCL1 BIM primary 3.2, Bcl-xL primary 1.8, GLD-1 RNA inh 0.4 and E coli Lon inh -5.4.
For O=c1oc(-c2ccco2)nc2ccccc12 the results were EBV gp42 inh -10.3, MEX-5 binding -0.2, MCL1 BIM primary 2.9, Bcl-xL primary 4.8, GLD-1 RNA inh 8.5 and E coli Lon inh -12.4.
`NC(=O)c1ccc(N=Nc2c(O)c3ccccc3[nH]c2=O)cc1` gave EBV gp42 inh 64.8*, MEX-5 binding -3.9, MCL1 BIM primary 2.2, Bcl-xL primary 6.3 and GLD-1 RNA inh 2.6.
Screening O=c1c2ccccc2n2c(-c3cccc(Cl)c3)nnc2n1Cc1ccccc1 returned EBV gp42 inh -2.0, MEX-5 binding -1.8, MCL1 BIM primary 6.2, Bcl-xL primary 4.9, GLD-1 RNA inh 0.9 and E coli Lon inh -6.5.
CCOc1ccc2[nH]c(=O)c(CN(CC3COCCO3)C(=O)C3CC3)cc2c1 (stereo not given) was read as EBV gp42 inh 51.1*, MEX-5 binding 0.0, MCL1 BIM primary 0.4, Bcl-xL primary 7.2, GLD-1 RNA inh 4.2 and E coli Lon inh -0.8.
Screening Cc1ccc(NC(=O)C(=O)c2cn(CC(=O)N3CCCCC3)c3ccccc23)cc1 returned EBV gp42 inh -12.4, MEX-5 binding -1.4, MCL1 BIM primary -5.1, Bcl-xL primary 1.6, GLD-1 RNA inh -0.8 and E coli Lon inh -3.2.
O=C(Nc1ccncc1)Nc1cccc(Cl)c1Cl was read as MEX-5 binding -5.0 and E coli Lon inh -10.0.
For CC(=O)COc1ccc2c(C)c(C)c(=O)oc2c1 the results were EBV gp42 inh -11.8, MEX-5 binding 1.1, MCL1 BIM primary -0.1, Bcl-xL primary -0.4, GLD-1 RNA inh 8.6 and E coli Lon inh -6.2.
`COc1ccc(CCN2CCC(Nc3nc4ccccc4n3Cc3ccc(F)cc3)CC2)cc1` gave EBV gp42 inh 2.2, MEX-5 binding -1.9, MCL1 BIM primary 11.1, Bcl-xL primary 8.8, GLD-1 RNA inh -4.2 and E coli Lon inh -5.0.
For O=C(NCc1cccc(F)c1)c1cccc2c1C(=O)c1ccc(N3CCCC3)cc1S2(=O)=O the results were GLD-1 RNA inh 55.1* and E coli Lon inh -111.5.
For CCN(CC)c1ccc(/C=c2\sc3nnc(-c4ccccc4Cl)n3c2=O)cc1 the results were EBV gp42 inh 193.3*, MEX-5 binding inconclusive, MCL1 BIM primary -175.5, Bcl-xL primary -116.5, GLD-1 RNA inh -74.3 and E coli Lon inh -210.2.
`O=C1COc2ccc(C(=O)COC(=O)C3CCN(S(=O)(=O)c4cccs4)CC3)cc2N1` gave EBV gp42 inh 3.6, MEX-5 binding -1.8, MCL1 BIM primary -6.0, Bcl-xL primary 1.8, GLD-1 RNA inh 7.3 and E coli Lon inh -5.5.
`O=C(CC(c1ccccc1)c1cc(Br)ccc1O)NCCN1CCOCC1` (stereo not given) gave EBV gp42 inh -13.9, MEX-5 binding 1.7, MCL1 BIM primary 2.6, Bcl-xL primary 2.5, GLD-1 RNA inh 1.7 and E coli Lon inh 0.8.
For Cn1c(SCC(=O)Nc2ccc3nc(SCC(=O)N4CCCC4)sc3c2)nnc1-c1ccc(N)cc1 the results were EBV gp42 inh 88.2* and E coli Lon inh 0.8.
Screening O=C(Nc1cnn(C23CC4CC(CC(C4)C2)C3)c1)c1cc(-c2ccccc2)on1 returned EBV gp42 inh -7.4, MEX-5 binding -1.5, MCL1 BIM primary -2.9, Bcl-xL primary -1.8, GLD-1 RNA inh 11.3 and E coli Lon inh 7.3.
Screening Cc1occc1C(=O)NNC(=O)COc1ccc(Br)cc1Br returned EBV gp42 inh -10.7, MEX-5 binding -1.3, MCL1 BIM primary -1.7, Bcl-xL primary 2.0, GLD-1 RNA inh 3.6 and E coli Lon inh -2.8.
`CCN1C(=O)[C@H]2[C@@H](c3ccc(-c4cc(C(C)=O)cs4)cc3)N[C@@](Cc3ccccc3)(C(=O)OC)[C@H]2C1=O` gave GLD-1 RNA inh -0.1 and E coli Lon inh -12.5.
For COc1ccc(O)c(/C=C2/SC(=S)N(Cc3ccccc3)C2=O)c1 the results were MEX-5 binding 0.4, MCL1 BIM primary -68.0, Bcl-xL primary -37.6, GLD-1 RNA inh -20.6 and E coli Lon inh -224.6.
`Cc1ccccc1OCC(=O)Nc1sc2c(c1C#N)CCC2` gave EBV gp42 inh -8.8, MEX-5 binding -5.8, MCL1 BIM primary 6.2, Bcl-xL primary 6.8, GLD-1 RNA inh -1.1 and E coli Lon inh -10.0.
`CN(Cc1ccon1)C(=O)CC1C(=O)NCCN1Cc1ccc(Cl)c(F)c1` (stereo not given) gave MEX-5 binding -3.9, MCL1 BIM primary 34.8, Bcl-xL primary 36.4*, GLD-1 RNA inh 24.6 and E coli Lon inh 7.7.
Screening O=C(O)c1cc(O)c2c(c1)[C@@H]([C@H]1c3cc(C(=O)O)cc(O)c3C(=O)c3c(O[C@@H]4O[C@H](CO)[C@@H](O)[C@H](O)[C@H]4O)cccc31)c1cccc(OC3O[C@H](CO)[C@@H](O)[C@H](O)[C@H]3O)c1C2=O (stereo not given in full) returned MEX-5 binding -100.2*, MCL1 BIM primary 114.3*, Bcl-xL primary 96.9*, GLD-1 RNA inh 29.6 and E coli Lon inh -7.9.
`Cc1cc2ccccc2n1CCNC(=O)C(C)Oc1ccccc1` (stereo not given) gave EBV gp42 inh 1.5, MEX-5 binding -2.1, MCL1 BIM primary 13.2, Bcl-xL primary 15.1, GLD-1 RNA inh 10.6 and E coli Lon inh 24.5*.
`Cc1ccc(N/C=C2/Sc3ccccc3NC2=O)cc1` gave EBV gp42 inh -103.4, MEX-5 binding -53.6*, MCL1 BIM primary 4.7, Bcl-xL primary 5.1, GLD-1 RNA inh -60.7 and E coli Lon inh -13.5.
CCCCC1=CC2=CC(=O)C(C)(OC(=O)c3cnc4ccccc4n3)C(=O)C2=CO1 (stereo not given) was read as EBV gp42 inh 22.8, MEX-5 binding inconclusive, MCL1 BIM primary 96.0*, Bcl-xL primary 63.6* and GLD-1 RNA inh 96.5*.
O=C(O)c1cccc(N2CCCCS2(=O)=O)c1 was read as EBV gp42 inh -12.0, MEX-5 binding -1.7, MCL1 BIM primary -1.2, Bcl-xL primary -3.6, GLD-1 RNA inh 2.6 and E coli Lon inh -0.5.
